# The list is not random: actives were taken first. Their share in the collection is about 2%.
# PKD1 kinase inh = inhibitors of human PKD1 kinase, biochemical, fluorescence polarization | Serine/threonine-protein kinase D1 (Homo sapiens), Q15139 | PKD1 kinase fluorescence polarization assay | inhibition, % (concentration not given with the values) | 200,000 tested, 0.056% active | AID 797, 2007; in the data active means inhibition above about 50%
# Hsp70 act = Hsp70 transcriptional activators, primary screen, cell-based, HeLa, Hsp70 promoter luciferase, luminescence, 10 µM | HeLa Hsp70 promoter luciferase reporter; scaled: vehicle 0, proteasome-inhibitor control 100% | activation, % at 10 µM | 200,000 tested, 0.04% active | AID 1203, 2008;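 active means activation above the mean across all tested compounds plus 3 SD, cutoff set per campaign, cut at about 5.5% in these data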;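 further: 100% = MG132 at 30 µM as the positive control and 0% = DMSO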
# Efa HMGR inh = inhibitors of E. faecalis class II HMGR, primary screen, biochemical, Enterococcus faecalis. inhibition, % at 10 µM. HMG-CoA reductase (Enterococcus faecalis, mvaE). purified E. faecalis HMGR, NADPH absorbance 340 nm kinetic. 190,000 tested, 0.41% active;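 active means inhibition above a set limit, the median over all tested compounds plus 3 SD, cut at about 9.5% in these data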;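 further: enzyme runs in reverse so mevalonate oxidation gives rising NADPH absorbance; 0% = complete reaction with DMSO and 100% = background rate lacking mevalonate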
# Wee1 stabilizer = Wee1 degradation inhibitors, primary screen, cell-based, HeLa, Wee1K328M-luciferase, luminescence; Wee1-like protein kinase (Homo sapiens), P30291; HeLa Luc-Wee1K328M stability; 100% = proteasome inhibitor MG132 effect; reporter increase, % at 5 µM; 220,000 tested, 1.2% active;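 active means activation above the mean of all tested compounds plus 3 SD, set per screening run, cut at about 8.8% in these data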;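 further: cells exposed to compound for 20 h before luminescence read; 0% = DMSO alone and 100% = MG132 at 30 µM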
# Target sequence (P30291 whole entry K328M): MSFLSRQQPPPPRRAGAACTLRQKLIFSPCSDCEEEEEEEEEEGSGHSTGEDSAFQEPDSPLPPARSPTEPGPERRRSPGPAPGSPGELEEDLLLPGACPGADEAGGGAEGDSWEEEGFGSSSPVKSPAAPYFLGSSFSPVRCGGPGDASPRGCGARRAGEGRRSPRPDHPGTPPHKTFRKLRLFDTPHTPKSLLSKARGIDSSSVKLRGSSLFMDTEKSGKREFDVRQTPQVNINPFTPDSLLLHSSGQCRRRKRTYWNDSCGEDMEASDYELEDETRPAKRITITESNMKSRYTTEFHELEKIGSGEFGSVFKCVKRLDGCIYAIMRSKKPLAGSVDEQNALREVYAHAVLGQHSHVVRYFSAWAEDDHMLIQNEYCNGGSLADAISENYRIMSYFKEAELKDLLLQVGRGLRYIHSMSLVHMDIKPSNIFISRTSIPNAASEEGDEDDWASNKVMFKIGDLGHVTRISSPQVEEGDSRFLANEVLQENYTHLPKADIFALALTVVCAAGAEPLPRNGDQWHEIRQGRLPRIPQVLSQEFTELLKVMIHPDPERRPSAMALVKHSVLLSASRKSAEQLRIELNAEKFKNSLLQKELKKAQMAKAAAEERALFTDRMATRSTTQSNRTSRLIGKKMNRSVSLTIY
# Arbovirus anti = antivirals against arbovirus infection, primary screen, cell-based, full library, 10K replicate subset; arbovirus infection cell-based antiviral screen; inhibition, % at 10 µM; AID 1251, 2008; 200,000 tested, 0.37% active; in the data active means inhibition above about 30%
# An asterisk follows results filed as active; · = no result given.
SMILES,PKD1 kinase inh,Hsp70 act,Efa HMGR inh,Wee1 stabilizer,Arbovirus anti
CC(=O)Nc1ccc(NC(=O)CSc2nnc3ccc(-c4ccc(F)cc4)nn23)cc1,6,0,-7,-2,6
Cc1ccccc1C(=O)N1CCC(C(=O)Nc2ccc3c(c2)OCO3)CC1,-6,-1,1,2,-4
Cc1cc(N)n2ncc(-c3ccc(Cl)cc3)c2n1,0,1,11*,0,-3
Cn1c(N)c(C(=O)COC(=O)CC2CC3CCC2C3)c(=O)n(C)c1=O (configuration not stated),-3,0,1,-2,0
COc1ccccc1C(=O)O/N=C(\N)c1ccccn1,·,·,·,9.1*,·
NC(=O)c1ccc(NC(=O)Cn2c(=O)n(-c3ccccc3)c(=O)c3oc4ccccc4c32)cc1,-4,0,-8,9.9*,0
CCCC1/C(=N/O)CC(c2ccccc2)NC1c1ccccc1 (configuration not stated),-6,0,-6,9.1*,-19
CC1(C)CC2CC(C)(CN2/C=C2/CCCCC2=O)C1 (configuration not stated),·,·,·,-1,·
Cc1cccc(C(=O)N[C@H](C(=O)Nc2nc3ccccc3[nH]2)C(C)C)c1,-1,0,-1,-1,-10
CCOC(=O)c1cc2c(N)c(C(=O)c3ccc(Br)cc3)sc2[nH]c1=O,-3,0,-9,-1,32*
C#CCOCCOCCOCCNc1nc(N2CCN(C(=O)C([C@@H](C)CC)n3cc(C(N)CC(C)C)nn3)CC2)nc(N2CCN(C(=O)[C@H](CCC(=O)O)n3cc(C(N)Cc4ccc(O)cc4)nn3)CC2)n1 (some centres not stated),5,0,-12,11*,2
O=C(NNc1cc(Cl)ccc1Cl)C1CCC1,·,·,·,2,·
O=C(CSc1ccc2nnc(-c3cccnc3)n2n1)c1ccccc1,112*,0,2,5,15
COc1ccc(N2C(=O)C(CN3CCCCC3)C2c2ccccc2)cc1 (configuration not stated),9,0,15*,4,-4
COc1ccc(NC(=O)CN(c2ccccc2)S(=O)(=O)N(C)C)cc1Cl,-5,0,-3,6,-3
COc1ccccc1C(=O)C1CCCN(C(=O)CSc2ccccn2)C1 (configuration not stated),-3,0,3,10*,3
CC(C)CC(=O)NC(=S)Nc1ccc(S(=O)(=O)N2CCCC2)cc1,3,0,-1,3,0
CCC(=O)NC1CCN(C(=S)NC)CC1,-2,0,-1,2,2
CCOCC(=O)OCC(=O)Nc1cc(OC)c([N+](=O)[O-])cc1C,-2,0,21*,-3,23
CN(CCC#N)C(=O)COC(=O)c1c2c(nc3ccccc13)/C(=C/c1ccco1)CC2,-6,0,2,10*,-2
CN(Cc1ccccc1)c1nc(N)nc(Cl)c1C=O,-4,0,14*,-3,7
O=C(/C=C/c1ccc(Cl)c(Cl)c1)NC1=NCCS1,-6,0,-4,2,4
CC(=O)Nc1ccc(NC(=O)Cn2c(=O)n(-c3ccc(F)cc3)c(=O)c3oc4ccccc4c32)cc1,-4,0,0,1,2
Cc1cc(-c2n[nH]c(=S)n2CC(C)C)cs1,0,0,-5,11*,-11
COc1cccc2cc(C(C)OC(=O)Nc3ccc(C)cc3)oc12 (configuration not stated),6,0,-7,9.1*,-1
SMILES,PKD1 kinase inh,Hsp70 act,Efa HMGR inh,Wee1 stabilizer,Arbovirus anti
CCOc1ccccc1-c1nc(-c2ccc(C)nc2OC)no1,-7,0,-7,9.5*,3
Cc1cc(C)cc(NC(=O)CCCSc2nc3ccccc3[nH]2)c1,6,0,-1,3,-4
CN1CCN(c2nc(-c3cccnc3)nc3ccccc23)CC1,-10,0,-8,-1,-11
Cc1csc(SCCn2c(N3CCOCC3)nc3c2c(=O)[nH]c(=O)n3C)n1,-8,0,-5,-1,1
O=[N+]([O-])c1cccc(/C=N/Nc2ccccn2)c1,-3,0,1,1,13
Cc1c(-c2nc(N)nc(Nc3ccccc3)n2)oc2ccccc12,13,0,2,10.0*,0
CCN1C(=O)/C(=C/N2CCc3ccccc3C2)SC1=S,·,·,·,6,·
Cc1ccc(NC(=O)/C(=C/C=C/c2ccccc2)NC(=O)c2ccccc2)cc1,0,0,-7,0,30*
CN(C)CCn1c(=O)n(-c2cccc(Cl)c2)c(=O)c2c3c(sc21)CCCCC3,·,·,·,-1,·
O=C(COc1ccc(Br)cc1Br)NC(=O)NC1CCCC1,7,0,1,2,20
Cc1n[nH]c(C)c1C(=O)CC1(O)C(=O)N(CCc2ccccc2)c2ccc(Cl)cc21 (configuration not stated),-5,0,-2,10*,-6
CCCNC(=O)NC(C)C12CC3CC(CC(C3)C1)C2 (configuration not stated),-5,0,-4,1,12
COC(=O)Cc1ccc(NC(=S)NN2CCOCC2)cc1,0,0,-3,2,3
COC(=O)c1c(NC(C)=O)sc(C(=O)Nc2ccccc2)c1C,-4,0,1,9.1*,3
CC(=O)Nc1cccc(-c2csc(Nc3ccc(C)cn3)n2)c1,-5,0,-8,8,19
O=C(COc1ccc(Cl)cc1)NCCN1CCCCC1,0,0,10*,0,3
COC(=O)c1c(-c2ccc(F)cc2)csc1NC(=O)c1ccco1,-7,0,-1,6,-8
NC(C(=O)O)C(c1ccccc1)C(F)F (configuration not stated),·,·,·,-1,·
CCO[C@@H]1OC(C(=O)Nc2ccccc2)=C[C@H](c2ccc(C(F)(F)F)cc2)[C@H]1CCCO,-9,0,12*,3,-21
COc1cc2cc(CN(CCCN3CCOCC3)C(=O)Nc3ccccc3F)c(=O)[nH]c2cc1OC,-1,0,-4,9.2*,-4
CC(CCc1ccccc1)NC(=O)COc1ccc(S(=O)(=O)N2CCOCC2)cc1[N+](=O)[O-] (configuration not stated),-10,-1,-3,3,15
CC(C)n1c(=S)[nH]c2cc(Cl)ccc21,·,·,·,11*,·
COc1c(Cl)cccc1-c1cn2ccccc2n1,·,·,·,5,·
CCCNC(=O)[C@H](C)NC(=O)c1ccc(Br)cc1,-5,0,3,2,-1
Cc1cccc(NC(=O)CCCSc2nc3ccccc3[nH]2)c1,1,0,-2,10*,0
